# Test results as given in PubChem BioAssay AID504534 (National Center for Advancing Translational Sciences (NCATS), 2011).
# Records with an inconclusive call do not appear. Values without a mark were called inactive. Activity calls are given as the source filed them. Calls come from the whole dose curve; as a rule, active = well fitted curve in the direction sought with a large enough effect; inconclusive = small, poorly fitted or top-dose-only effect, or another doubt; inactive = no such curve, though single readings can be large or run the other way.
# Experiment: Secondary Assay for Inhibitors of Human Cdc-like kinase 4 (Clk4): HEK-293 Cell Viability Assay;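 note: cytotoxic hits lower the ATP light signal so activity reflects loss of viability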; for activity change, negative = cytotoxicity: % of control where 0% means no effect
# Details: HEK-293 viability, ATP luminescence (CellTiter-Glo), 24/48 h; series mostly up to 46.1 µM; activity change, negative = cytotoxicity: at the top concentration
# Experimental: NIH Molecular Libraries Probe Production Centers Network [MLPCN] NIH Chemical Genomics Center [NCGC] MLPCN Grant: 1R03MH084827-01 Assay Submitter (PI): Tom Misteli NCGC Assay Overview: Cytotoxicity of the active compounds in the Clk4 screens was assessed using the CellTiter-Glo Luminescent Cell Viability Assay kit (Promega, USA) in the HEK-293 (ATCC) cell line. CellTiter-Glo measures the intracellular ATP present in metabolically active cells using Ultra-Glo as the luciferase to detect ATP levels. In brief, the luciferase in the buffer catalyzes the oxidation of luciferin to oxyluciferin and light which is dependent on ATP. […] Wells treated with various concentrations of cycloheximide (Sigma) and DMSO, and wells with media alone were used as positive and negative controls, respectively. […] [1] http://www.promega.com/tbs/tb288/tb288.pdf
# NCGC Assay Protocol Summary: HEK-293 cells were grown in a flask up to 80% confluence. Cells were trypsinized, washed, and resuspended in MEM Eagle + 10% FBS + 1% pen-strep media at a concentration of 120 cells/uL. Five uL/well of cell solution was dispensed into a 1536-well assay plates (Greiner, solid white medium-binding plates) with Aurora Discovery BioRAPTR Flying Reagent Dispenser (FRD; Beckton-Dickenson). Cells were pre-incubated at 37 degree Celsius, 5% CO2 for four hours. Compound and control solutions (23nL) were then transferred to the assay plate using the Kalypsys 1536-pin tool. Assay plates were re- incubated at 37 degree Celsius, 5% CO2. After 24 or 48 hours, five uL of CellTiter Glo detection reagent was added. Luminescence signal was read with Perkin Elmer ViewLux plate reader after 30 min room temperature incubation.
# Potency is the fitted concentration of half-maximal effect.
Compound,"activity change, negative = cytotoxicity [%]",Potency
CCOC(=O)c1ccoc1-c1ccc2ncnc(NCc3ccc(C)o3)c2c1,-1.84,–
c1cncc(CNc2ncnc3ccc(-c4cccnc4)cc23)c1,8.34,–
c1coc(CNc2ncnc3ccc(-c4ccc5c(c4)OCO5)cc23)c1,-14,–
CCOC(=O)c1ccc(-c2ccc3ncnc(NCc4ncc[nH]4)c3c2)o1,-9.91,–
CCn1cnc(CCN(C)c2ncnc3ccc(-c4ccc5c(c4)OCO5)cc23)c1,-2.87,–
Fc1cccc(CNc2ncnc3ccc(-c4ccoc4)cc23)c1,6.22,–
CCN(Cc1sccc1C)c1ncnc2ccc(-c3ccc4c(c3)OCO4)cc12,-27.4,–
Cc1occc1CNc1ncnc2ccc(-c3ccc4c(c3)OCO4)cc12,-20.2,–
Cc1ccc(CNc2ncnc3cc(-c4ccc5c(c4)OCO5)ccc23)o1,-17.4,–
c1nc(NCCc2cnc[nH]2)c2cc(-c3ccoc3)ccc2n1,5.81,–
O=C(O)c1ccc(-c2ccc3ncnc(N4CCOCC4)c3c2)o1,3.54,–
CCOC(=O)c1ccc(-c2ccc3ncnc(NCc4ccc(C)o4)c3c2)o1,7.87,–
Cc1nc(CSc2ncnc3ccc(-c4ccc5c(c4)OCO5)cc23)cs1,1.36,–
Cc1nc(CCN(C)c2ncnc3ccc(-c4ccc5c(c4)OCO5)cc23)cs1,-17,–
CCOC(=O)c1ccc(-c2ccc3ncnc(NCc4cccs4)c3c2)o1,-2.15,–
c1csc(CNc2ncnc3ccc(-c4ccc5c(c4)OCCO5)cc23)c1,0.849,–
CCOC(=O)c1ccc(-c2ccc3ncnc(NCCc4cnc[nH]4)c3c2)o1,-6.21,–
c1nc(NCc2ccc3c(c2)OCO3)c2cc(-c3ccc4c(c3)OCCO4)ccc2n1,-9.9,–
c1nc(NCC2CCCO2)c2ccc(-c3ccc4c(c3)OCO4)cc2n1 (stereo not given),-17.5,–
c1nc(N2CCNCC2)c2cc(-c3ccc4c(c3)OCO4)ccc2n1,-12.9,–

Compound,"activity change, negative = cytotoxicity [%]",Potency
Cc1ccc(CNc2ncnc3ccc(-c4ccc5c(c4)OCO5)cc23)s1,-28.5,–
CN(Cc1ccco1)c1ncnc2ccc(-c3ccoc3)cc12,-9.24,–
CCCNc1ncnc2ccc(-c3ccc4c(c3)OCO4)cc12,4.07,–
Cc1csc(CNc2ncnc3ccc(-c4ccc5c(c4)OCO5)cc23)n1,-28.3,–
Cc1cccc(CNc2ncnc3ccc(-c4cccc(C)c4)cc23)c1,-2.85,–
CCNC(=O)c1ccc(-c2ccc3ncnc(NCc4nccs4)c3c2)o1,-4.27,–
c1nc(NCc2ccoc2)c2cc(-c3ccc4c(c3)OCO4)ccc2n1,-18.3,–
Cc1ccc(CNc2ncnc3ccc(-c4ccoc4C)cc23)o1,-14.1,–
CN(CC1CCCO1)c1ncnc2ccc(-c3ccc4c(c3)OCO4)cc12 (stereo not given),-9.72,–
O=C(O)c1ccc(-c2ccc3ncnc(NCC4CCCO4)c3c2)o1 (stereo not given),-5.42,–
Cc1nc(CNc2ncnc3ccc(-c4ccoc4)cc23)cs1,2.4,–
CN(CCc1ccco1)c1ncnc2ccc(-c3ccc4c(c3)OCO4)cc12,-16.2,–
c1nc(NCC2CCCC2)c2cc(-c3ccc4c(c3)OCO4)ccc2n1,1.59,–
c1coc(CCNc2ncnc3ccc(-c4ccc5c(c4)OCO5)cc23)c1,-10.3,–
Cc1cccc(CNc2ncnc3ccc(-c4cccnc4)cc23)c1,9.4,–
Cc1ccc(CN(C)c2ncnc3ccc(-c4ccc(CO)o4)cc23)o1,–,12.5 µM (active)
NCCNc1ncnc2ccc(-c3ccc4c(c3)OCO4)cc12,-23.2,–
c1csc(CNc2ncnc3cc(-c4ccc5c(c4)OCO5)ccc23)c1,-10.7,–
Cc1nc(CN(C)c2ncnc3ccc(-c4ccc5c(c4)OCO5)cc23)cs1,–,28.1 µM (active)
Cc1csc(CNc2ncnc3ccc(-c4ccoc4)cc23)c1,-15.6,–
